BoNT-A LC inh2: BoNT A light chain protease inhibition; multiplex microsphere protease substrate cleavage, flow cytometry; inhibition, % at 10 µM; 360,000 compounds, 0.17% hits
Anthrax LF prot: anthrax lethal factor protease inhibition; P15917; multiplex microsphere protease cleavage assay, LF; inhibition, % at 10 µM; 360,000 compounds, 0.12% hits
Target sequence (P15917 whole entry, looked up): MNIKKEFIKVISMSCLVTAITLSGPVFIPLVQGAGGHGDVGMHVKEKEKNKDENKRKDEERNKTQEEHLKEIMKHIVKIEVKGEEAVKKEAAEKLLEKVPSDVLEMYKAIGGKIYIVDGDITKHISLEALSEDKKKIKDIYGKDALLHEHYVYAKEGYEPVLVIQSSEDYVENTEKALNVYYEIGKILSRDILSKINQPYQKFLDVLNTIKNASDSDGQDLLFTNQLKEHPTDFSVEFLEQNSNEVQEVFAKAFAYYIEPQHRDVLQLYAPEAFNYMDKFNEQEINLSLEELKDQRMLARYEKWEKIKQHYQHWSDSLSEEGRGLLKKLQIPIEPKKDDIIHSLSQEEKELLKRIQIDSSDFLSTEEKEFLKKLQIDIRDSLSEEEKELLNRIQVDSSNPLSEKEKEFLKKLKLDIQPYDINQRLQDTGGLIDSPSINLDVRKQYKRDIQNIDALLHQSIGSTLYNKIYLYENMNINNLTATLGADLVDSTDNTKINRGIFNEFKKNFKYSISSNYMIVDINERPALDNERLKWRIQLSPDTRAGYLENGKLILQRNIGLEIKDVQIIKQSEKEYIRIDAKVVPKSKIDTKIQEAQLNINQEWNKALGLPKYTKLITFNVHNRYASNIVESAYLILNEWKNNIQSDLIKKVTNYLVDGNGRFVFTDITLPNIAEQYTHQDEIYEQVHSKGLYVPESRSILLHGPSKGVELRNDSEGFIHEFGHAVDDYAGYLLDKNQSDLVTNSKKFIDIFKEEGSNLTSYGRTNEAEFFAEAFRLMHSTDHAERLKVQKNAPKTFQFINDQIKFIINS
Autofluor counter: compound fluorescence in toxin protease inhibitor counterscreen | AID 624483 | 360,000 compounds, 3.1% hits | compound autofluorescence counterscreen, microsphere flow cytometry; stronger effect = higher value | fluorescence intensity (no concentration beside the values); in the data active = fluorescence intensity above about 16000; inconclusive = no clear call, values can overlap the other calls
BoNT-F LC inh: BoNT F light chain protease inhibition; 360,000 compounds, 0.22% hits; Multiplex microsphere protease cleavage assay, flow cytometry; inhibition, % at 10 µM; in the data active = inhibition above about 35%, passing the limit was not always enough; inconclusive = no clear call, values can overlap the other calls
PfHsp40 yeast: rescue of PfHsp40-mediated yeast toxicity | growth rescue, % at 12.5 µM | 340,000 compounds, 0.68% hits | S. cerevisiae expressing PfHsp40, growth rescue, ATP luminescence; in the data active = growth rescue above about 28%, passing the limit was not always enough; inconclusive = no clear call, values can overlap the other calls;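 also: yeast W303a lacking pdr1 and pdr3 grown in galactose medium; growth measured after three days at 30 °C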
MazF activator: activators of E. coli MazEF toxin-antitoxin RNase; FAM/BHQ RNA-DNA oligo cleavage fluorescence, 5 h; activation, % at 20 µM; 350,000 compounds, 0.32% hits; AID 504720; in the data active = activation above about 50%
Numbers stand for hits; i = inactive; ? = inconclusive; nt = not tested or not shown. Sampled rows, rich in hits. Any-hit rate of the full collection: about 4.3%. Rule as the data show it, unless noted: active = inhibition above about 30%; inconclusive = no clear call, values can overlap the other calls; inactive = below that.

SMILES	BoNT-A LC inh2	Anthrax LF prot	Autofluor counter	BoNT-F LC inh	PfHsp40 yeast	MazF activator
O=C(N[C@@H](Cc1ccccc1)C(=O)N[C@@H](Cc1ccccc1)C(=O)O)OCc1ccccc1	i	i	i	i	i	i
COCCNC(=S)NNC(=O)c1ccco1	i	i	23531	i	i	i
CCN(CCO)c1cc(Cl)nc(SC)n1	i	i	24730	i	i	i
C=CCn1c(Cc2ccc(OC)cc2)nnc1SCC(N)=O	i	i	22116	i	i	i
CCN(CC)C(=O)c1ccc(NC(=O)c2cccc(F)c2)cc1	i	i	20909	i	i	i
O=C(COc1cccc(Br)c1)N/N=C/c1ccc2c(c1)OCCO2	i	i	i	i	nt	i
COc1ccc(Cl)cc1S(=O)(=O)NC(C)C(=O)NCc1cccnc1 (stereo unspecified)	i	i	i	i	i	i
Cc1nn(-c2ccccc2)c(C)c1/C=N/NC(=O)c1cc(-c2ccc(Cl)s2)[nH]n1	i	i	17595	i	i	i
CSc1nnc(-c2sccc2OCc2ccccc2)n1C	i	i	16539	i	i	i
CC(=O)OC1CC(C)N(C(=O)c2ccccc2)c2ccc(C)cc21 (stereo unspecified)	i	i	25080	i	i	i
CCN(CC(=O)NCc1cccs1)C(=O)c1ccc(S(=O)(=O)N(CC)c2ccccc2)cc1	i	i	i	i	i	i
O=C(CN(c1cccc(Br)c1)S(=O)(=O)c1ccccc1)N/N=C/c1cc([N+](=O)[O-])ccc1O	i	i	i	i	247	i
CCc1ccc(OCCNC(=O)c2cc(SC)ccc2Cl)cc1	i	i	23443	i	i	i
C1=C(c2ccc(-c3ccccc3)cc2)Nc2ncnn2C1c1ccco1 (stereo unspecified)	i	i	i	i	i	344
CCCCNS(=O)(=O)c1ccc(NC(=O)c2c(-c3ccccc3Cl)noc2C)cc1	i	i	19198	i	i	i
CCOc1ccccc1C1CC(=O)NC(SCC)=C1C#N (stereo unspecified)	i	i	i	i	i	i
COc1ccc(N2CCN(S(=O)(=O)c3cnc[nH]3)CC2)cc1	i	i	i	i	i	i
CCC1CCCCN1CCNS(=O)(=O)c1ccc2c(c1)oc(=O)n2C (stereo unspecified)	i	i	i	i	i	i
N#Cc1ccc(COC(=O)c2ccc3c(=O)[nH]c(CN4CCOCC4)nc3c2)cc1	i	i	23349	i	i	i
O=C(CN1C(=O)c2ccccc2C1=O)Nc1sc2c(c1C(=O)NCC1CCCO1)CCC2 (stereo unspecified)	i	i	22614	i	i	i
CCOC(=O)c1sc(N(C)C)nc1-c1ccccc1	i	i	i	i	i	i
CCOC(=O)c1cnn(-c2c(Cc3ccccc3)c(C)nc3c(-c4ccccc4)c(C)nn23)c1N	i	i	22024	i	i	i
CCOc1ccc(S(=O)(=O)NN=C2CCN(C(C)=O)CC2)cc1	i	i	?	i	i	i
CC(=O)O[C@H]1[C@@H](O)[C@H](O)[C@H](Oc2c(O)c(C)c3c4c2[C@@H](C)CC[C@@H]4[C@@H](C)C[C@H]3C=C(C)C)O[C@H]1C	i	i	i	i	125	i
CCOC(=O)c1ccc(-n2c(O)c(/C=N/NC(=O)C3COc4ccccc4O3)c3ccccc3c2=O)cc1 (stereo unspecified)	i	i	i	i	i	i
SMILES	BoNT-A LC inh2	Anthrax LF prot	Autofluor counter	BoNT-F LC inh	PfHsp40 yeast	MazF activator
Cc1ccc2nc(-c3cccc(NC(=O)c4ccc5c(c4)OCCO5)c3)oc2c1	?	i	21708	i	i	i
COc1ccccc1CNC(=O)C(=O)NCC1OCCCN1S(=O)(=O)c1cccs1 (stereo unspecified)	i	i	i	i	i	i
Cc1ccc(C(=O)CSC2=C(C#N)C(c3ccco3)C3=C(CCCC3=O)N2)cc1 (stereo unspecified)	i	i	i	i	i	i
CC1(C(=O)O)CCCN1C(=O)c1ccccc1OC(F)(F)F (stereo unspecified)	i	i	i	i	nt	nt
COc1ccc2cc([C@H](C)C(=O)N(C)Cc3ccccc3N3CCCC3)ccc2c1	i	i	21814	i	i	i
Nc1ccc(-c2cc(-c3ccc(N)cc3)nc(-c3ccccc3)n2)cc1	i	i	i	i	i	i
COc1cc2nc(N3CCN(c4cc(C)ccc4C)CC3)nc(N)c2cc1OC	i	i	i	i	i	i
C1CCCN(CCCCN2CCCCCC2)CC1	i	i	21776	i	i	i
Cc1c(CCC(=O)NCCCC(=O)O)c(=O)oc2cc3oc4c(c3cc12)CCCC4	i	i	i	i	i	i
CCCNS(=O)(=O)c1ccc(OCC(=O)OC)cc1	i	i	24397	i	i	i
O=C(CN1CCC(NC(=O)c2ccc(F)cc2)CC1)NCc1ccccc1F	i	i	17206	i	i	i
COc1cc(C2Oc3ccccc3C=C2[N+](=O)[O-])cc(OC)c1OC (stereo unspecified)	i	i	i	i	nt	i
O=C(CSc1nn(-c2ccccc2)c(=S)s1)NC(=O)NCc1ccco1	i	i	23530	i	i	i
O=C(Nc1c(C(=O)Nc2cccc(F)c2)oc2ccccc12)c1ccc2c(c1)OCO2	i	i	i	i	i	i
COc1ccc(-c2nc3ccccn3c2Cl)cc1	i	i	i	i	i	i
O=C(Cc1coc2ccc3ccccc3c12)NCc1ccccc1	i	i	20707	i	i	i
COc1ccc(CCNC(=O)CN2c3cccc4cccc(c34)S2(=O)=O)cc1	i	i	i	i	i	i
COC(=O)C1=C(C)Nc2sc(C(N)=O)c(N)c2C1c1ccncc1 (stereo unspecified)	i	i	i	i	i	i
Cc1cc(=O)n2ccccc2c1C#N	?	i	22057	i	i	i
CC1CN(Cc2ccccc2)C(=S)N(c2ccccc2)C1=O (stereo unspecified)	i	i	i	i	i	i
O=S(=O)(c1ccccc1)N1CCN(c2ncccn2)CC1	i	i	22296	i	i	i
C/C(N)=C(/C#N)C(=O)CSc1nnnn1-c1ccc(C)cc1C	i	i	19626	i	i	i
COC(=O)CC1COc2ccccc2N1C(=O)c1ccc(OC)cc1 (stereo unspecified)	?	i	21654	i	i	i
Cc1ccc(-c2cn3cccnc3n2)cc1NC(=O)c1ccc(Br)o1	i	i	17184	i	i	i
CCOc1ccc(NC(=O)CSc2nc3ccccc3c(=O)n2CCCC(=O)N2CCCC2)cc1	i	i	i	i	i	i
SMILES	BoNT-A LC inh2	Anthrax LF prot	Autofluor counter	BoNT-F LC inh	PfHsp40 yeast	MazF activator
CC(=O)c1ccc(NC(=O)Nc2ncn(Cc3cccc(C)c3)n2)cc1	i	i	i	i	i	i
CCOC(=O)C1=C(C)NC(SCC(N)=O)=C(C#N)C1c1ccccc1 (stereo unspecified)	i	i	i	i	i	i
CC(NC(=O)c1cc(-c2ccc3c(c2)OCO3)nc2ccccc12)C(C)(C)C (stereo unspecified)	i	i	21612	i	i	i
O=S(=O)(/N=C/c1c(O)ccc2ccccc12)c1ccccc1	i	i	i	42	i	i
Nc1ccc(C(=O)OCC(=O)N2CCOCC2)cc1[N+](=O)[O-]	i	i	i	i	47	i
Cc1c(C(=O)NCCc2ccccc2)oc2ccccc12	i	i	i	i	i	i
Cc1cccc(C)c1-n1nnnc1C(c1ccnc2ccccc12)N1CCN(C/C=C/c2ccccc2)CC1 (stereo unspecified)	i	i	i	i	nt	nt
CC(=O)c1cccc(NC(=O)c2csc(-n3nc(C)cc3C(F)(F)F)n2)c1	?	i	22022	i	i	i
